ELG1 DNA repair = ELG1-dependent DNA repair inhibition | HEK293T ELG1-luciferase reporter, luminescence, 16 h; DNA damage induced by 5-fluorouridine | Potency, µM (doses to about 46.1 µM), for inactives: top-dose activity change, negative = inhibition, actives largely listed as inhibitors | 2.3% of 330,000 active | AID 504467; also: % is scaled to controls: 0 for no effect and ±100 for the full control effect; nearly all actives have a fitted effect of over 55% in size
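Step one: seed 2,000 cells per well. Step two: pin-transfer compound or DMSO alongside 5-fluorouridine. Step three: incubate 16 hr, 37 °C, 5% CO2. Step four: add ONE-Glo, wait 30 min, read luminescence.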
NPC1 promoter act = activates the NPC1 promoter; 2.4% of 320,000 active; Potency, µM (series often up to 9.22 µM), inactives show at the top dose activation, hits mostly activators; AID 485313; Huh7 NPC1 promoter luciferase reporter, 24 h; also: % of control where 0% means no effect; nearly all actives have a fitted effect of over 60% in size
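Luminescence read-out of NPC1 promoter-driven luciferase in stably transfected Huh7 cells; compounds delivered in DMSO and left 24 h at 37C, 5% CO2, qHTS titration format.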
SMN2 splice up = SMN2 splice variant enhancement | HEK293 SMN2-luciferase splicing reporter, luminescence, 30-36 h | Potency, µM (highest dose often 46.1 µM), for inactives: at the top dose activity change, positive = activation, most hits filed as activators | 2.8% of 210,000 active; also: % of control where 0% means no effect; nearly all actives have a fitted effect of over 55% in size
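HEK293 cells carry an SMN2 […]–luciferase reporter in which exon 7 inclusion puts luciferase in frame. Cells were plated 10-12 h before compound addition, then incubated 30-36 h at 37C. ONE-Glo luminescence was read; sodium butyrate at 4.5 mM final served as control.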
ELG1 genotoxic = inducers of genotoxicity in HEK293T ELG1-luciferase cells | Potency, µM (top dose mostly 46 µM), for inactives: at the highest dose activity change, positive = activation, usual class: activators | 1.3% of 330,000 active | HEK293T ELG1-luciferase reporter, luminescence, 16 h; also: % of control where 0% means no effect; nearly all actives have a fitted effect of over 60% in size
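DMSO vehicle served as control against compound-treated ELG1-luciferase HEK293T cells; exposure lasted 16 hr at 37 °C and 5% CO2, followed by ONE-Glo luminescence detection after 30 min.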
Rab9 promoter act = activators of Rab9 promoter | 2.8% of 320,000 active | AID 485297 | Huh7 Rab9 promoter-luciferase reporter, luminescence, 24 h | Potency, µM (doses to about 9.22 µM), inactives show top-dose activation, negative = inhibition, most hits filed as activators; also: % of control where 0% means no effect; nearly all actives have a fitted effect of over 60% in size
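Measured in stably transfected Huh7 cells bearing a Rab9 promoter–luciferase construct: 24 h compound treatment at 37 °C, followed by luminescence detection.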
FLuc modulator = inhibits or activates purified firefly luciferase, miR-21 counter-screen; P08659; purified FLuc, Km substrates, luminescence inhibition; Potency, µM (top dose mostly 57.5 µM), for inactives: at the highest dose activity change, negative = inhibition, most hits filed as inhibitors; 6.9% of 360,000 active; AID 588342;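 also: plate controls were vehicle for no effect and reference inhibitor for full effect; nearly all actives have a fitted effect of over 55% in size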
Target sequence (P08659 whole entry, looked up): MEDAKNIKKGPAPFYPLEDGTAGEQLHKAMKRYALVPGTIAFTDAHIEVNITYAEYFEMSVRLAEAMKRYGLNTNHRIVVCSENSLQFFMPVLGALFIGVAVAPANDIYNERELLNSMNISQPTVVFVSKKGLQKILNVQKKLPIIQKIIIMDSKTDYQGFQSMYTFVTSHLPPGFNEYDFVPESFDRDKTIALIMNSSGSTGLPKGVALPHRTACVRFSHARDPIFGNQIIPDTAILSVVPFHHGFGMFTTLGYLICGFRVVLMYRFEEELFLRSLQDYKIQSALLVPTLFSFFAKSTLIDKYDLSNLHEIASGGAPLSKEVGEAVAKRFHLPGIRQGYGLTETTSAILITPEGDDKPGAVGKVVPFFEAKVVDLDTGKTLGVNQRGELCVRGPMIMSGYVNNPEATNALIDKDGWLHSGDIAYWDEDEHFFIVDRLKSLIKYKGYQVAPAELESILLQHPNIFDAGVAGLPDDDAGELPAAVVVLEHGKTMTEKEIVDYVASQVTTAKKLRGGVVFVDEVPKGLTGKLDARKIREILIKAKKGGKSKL
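Biochemical qHTS of compounds, final roughly 60 µM downward over six points, against 10 nM purified firefly luciferase using Km concentrations of substrates (10 uM D-luciferin, 10 uM ATP) in Tris acetate pH 7.5 buffer; luminescence output.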
ELG1 FLuc counter = luciferase inhibition in cell-free luciferin readout for ELG1 hits | cell-free firefly luciferase luminescence counter-screen, ViewLux | shares compounds with ELG1 DNA repair | 3% of 350 active | Potency, µM (series often up to 46.1 µM), inactives show at the top dose activity change, negative = inhibition, hits mostly inhibitors; also: % is scaled to controls: 0 for no effect and ±100 for the full control effect
ELG1-Luc inh = inhibits ELG1-dependent DNA repair in HEK293T cells, confirmed; shares compounds with ELG1 DNA repair; HEK293T ELG1-luciferase levels, luminescence; cells co-treated with 5-fluorouridine; Potency, µM (top dose mostly 46.1 µM), for the others: top-dose activity change, negative = inhibition, most hits filed as inhibitors; 68% of 670 active; AID 624248; also: % is scaled to controls: 0 for no effect and ±100 for the full control effect; nearly all actives have a fitted effect of over 55% in size
ELG1-Luc MMS = inhibits ELG1-dependent repair under MMS stimulation in HEK293T cells; shares compounds with ELG1 DNA repair; AID 624249; 53% of 670 active; Potency, µM (doses to about 46.1 µM), inactives show top-dose activity change, negative = inhibition, actives largely listed as inhibitors; HEK293T luciferase-tagged ELG1 level, MMS stimulated; also: % is scaled to controls: 0 for no effect and ±100 for the full control effect; nearly all actives have a fitted effect of over 60% in size
ELG1 5FU viab = confirmation of ELG1 repair inhibitors: viability with 5FU; shares compounds with ELG1 DNA repair; cell viability with 5-FU, ELG1-dependent repair; Potency, µM (titrated, usually from 46.1 µM), inactives show at the top dose activity change, negative = viability loss, most hits filed as cytotoxic; 670 tested, under 10 active;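 also: ELG1-luc HEK293T cells cotreated with 5-fluorouridine at 10 µM final; viability measured 16 h after compound addition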
ELG1 MMS viab = confirmation of ELG1 repair inhibitors: viability with MMS; shares compounds with ELG1 DNA repair; 33% of 670 active; AID 624251; Cell viability with MMS, ELG1-dependent DNA repair; Potency, µM (top dose mostly 46.1 µM), for inactives: at the highest dose activity change, negative = viability loss, actives largely listed as cytotoxic;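 also: ELG1-luc HEK293T cells co-treated with 10 µM MMS; viability read 16 h after compound addition; % is scaled to controls: 0 for no effect and ±100 for the full control effect; nearly all actives have a fitted effect of over 60% in size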
Cell viab unstim = counter-screen for ELG1 repair inhibitors: unstimulated cell viability. AID 624252. cell viability counter-screen, unstimulated, luminescence. 8% of 900 active. shares compounds with ELG1 DNA repair. Potency, µM (top dose mostly 45.9 µM), without a hit: top-dose activity change, negative = loss of viability, hits mostly cytotoxic;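 also: compound exposure lasted 16 hours before reading; % is scaled to controls: 0 for no effect and ±100 for the full control effect; nearly all actives have a fitted effect of over 55% in size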
FLuc enzyme = firefly luciferase inhibition counter-screen | shares compounds with ELG1 DNA repair | Potency, µM (top dose mostly 57.5 µM), inactives show top-dose activity, negative = inhibition, usual class: inhibitors | AID 624253 | 10% of 350 active | purified firefly luciferase, luminescence counter-screen; also: % is scaled to controls: 0 for no effect and ±100 for the full control effect
Numbers without * were called inactive; u = inconclusive; x = not tested or not shown; [ ] = another dose, or the depositor's remark. In the library only some 9.3% were active in any assay of this set; here they are far more common. Calls follow the shape of the dose curve; as a rule, active = well fitted curve in the direction sought with a large enough effect; inconclusive = small, poorly fitted or top-dose-only effect, or another doubt; inactive = no such curve, though single readings can be large; an effect the other way counts as inactive or inconclusive. Potency is read from the fitted curve at half-maximal effect.

SMILES | ELG1 DNA repair | NPC1 promoter act | SMN2 splice up | ELG1 genotoxic | Rab9 promoter act | FLuc modulator | ELG1-Luc inh | ELG1-Luc MMS | ELG1 5FU viab | ELG1 MMS viab | Cell viab unstim | others
Clc1ccccc1C1=Nn2c(nnc2-c2ccncc2)SC1 | 4.61µM* | 10.8% | x | -12.1% | 2.5% | 3.2% | 3.15µM* | 6.29µM* | 12.6% | -0.7% | -7.1% | ELG1 FLuc counter=u;FLuc enzyme=-5.8%
CC(C)c1nc2sc3c(NCc4ccco4)ncnc3c2c2c1COC(C)(C)C2 | u | -5.2% | -27.9% | -2.6% | 8.4% | 0.4% | 11.2µM* | 13.5% | u | -2.1% | u | ELG1 FLuc counter=20.8%;FLuc enzyme=-3.0%
CC(=O)N1CCCc2cc(S(=O)(=O)N3CCCC(C(=O)Nc4ccc(C)c(C)c4)C3)ccc21 (stereo unspecified) | x | x | x | x | x | -13.1% | x | x | x | x | x
CC(=O)c1cccc(NC(=O)c2c(N3CCCC3=O)c3cc(F)ccc3n2C)c1 | x | x | x | x | x | 1.0% | x | x | x | x | x
CC(=O)C1=C(C)NC(SCC(N)=O)=C(C#N)C1CC(C)C (stereo unspecified) | -10.9% | -4.4% | -2.8% | 1.5% | 10.5% | u | x | x | x | x | x
O=C(CC1OC(=O)c2ccccc21)Nc1cc(Cl)ccc1N1CCOCC1 (stereo unspecified) | 4.11µM* | x | x | -6.3% | x | x | u | -1.4% | 3.9% | 1.6% | -7.4%
COc1ccc(/C=C/c2cnc3ccccc3n2)cc1OC | x | x | x | x | x | x | x | x | x | x | -3.8% | ELG1 FLuc counter=-7.7%;FLuc enzyme=0.206µM*
COc1cc2nc(NCC3CCCO3)n3nc(-c4cccnc4)nc3c2cc1OC (stereo unspecified) | 2.31µM* | -2.5% | 22.6% | -4.1% | 2.1% | -1.0% | 3.97µM* | 17.7µM* | u | 5.2% | -11.5%
COC(=O)CSc1nc2cc(C)cc(C)c2cc1C#N | u | u | 24.5% | 3.7% | 28.8% | -2.4% | x | x | x | x | x
CC1CCCCC1NC(=O)CN1C(=O)NC(C)(c2ccc(OC(F)F)cc2)C1=O (stereo unspecified) | -8.8% | -5.1% | 15.6% | 5.2% | -6.9% | 2.5% | x | x | x | x | 2.4% | ELG1 FLuc counter=0.6%;FLuc enzyme=4.4%
CCCCOc1c(Cl)cc(C(=O)N(Cc2ccc(C)o2)C2CCS(=O)(=O)C2)cc1Cl (stereo unspecified) | x | x | -32.1% | x | x | -7.2% | x | x | x | x | x
NC(=O)C1CCN(c2ccc(S(=O)(=O)N3CCC(Cc4ccccc4)CC3)cn2)CC1 | u | -22.6% | -59.1% | -5.3% | -28.3% | 0.1% | -14.6% | 1.99µM* | -10.3% | 2.5µM* | u
COCCCNc1nc2cc(OC)c(OC)cc2c2nc(-c3ccccc3)nn12 | 4.11µM* | -5.4% | 2.4% | -11.3% | -7.6%[1.84 µM] | -4.3% | 2.23µM* | u | u | -10.1% | u
O=C(N/N=C/c1cccs1)c1cc(-c2ccncc2)nc2ccccc12 | -21.9% | -7.5% | -21.6% | 5.1% | -15.8% | u | x | x | x | x | x
Cc1sc2ncnc(N3CCC(C(=O)Nc4ccc(S(N)(=O)=O)cc4)CC3)c2c1C | 4.11µM* | -2.8% | x | -7.0% | -1.2% | -2.2% | 7.05µM* | 19.9µM* | u | 7.7% | u
CC(=O)NC12CC3CC(C1)CC(C(=O)OCC(=O)c1cc(C)n(C)c1C)(C3)C2 | u | x | x | u | x | x | x | x | x | x | -8.2%
COc1cccc(C(=O)Nc2ccc(C(=O)c3ccncc3)cc2)c1 | u | -3.5% | x | -10.0% | -21.0% | u | x | x | x | x | x
CC(C)c1nc2sc3c(=O)n(N)cnc3c2c2c1COC(C)(C)C2 | 7.4% | 0.6% | -10.9% | 5.4% | 0.5% | 0.4% | u | -4.8% | u | 3.3% | 2.4% | ELG1 FLuc counter=-2.2%;FLuc enzyme=-2.7%
Cc1cc(C(=O)COC(=O)C23CC4CC(CC(O)(C4)C2)C3)c(C)n1C | u | x | x | 8.2µM* | x | x | x | x | x | x | 3.8%
COc1ccc(C(=O)COC(=O)c2ccccn2)cc1OC | u | -1.7% | x | 1.9% | -2.4% | -9.9% | x | x | x | x | x
CCc1nc(CN2CCN(c3ccc(C(F)(F)F)cn3)CC2)c(C)[nH]1 | u | -9.0% | x | 2.2% | -22.4% | -1.5% | u | 3.15µM* | -3.5% | 4.45µM* | u
O=C(Nc1cc(Br)ccc1O)c1cnn2c(C(F)F)cc(C3CC3)nc12 | 2.31µM* | -1.7% | -5.1% | -5.9% | 12.0% | 1.2% | 0.996µM* | 15.2% | u | -2.9% | u
O=C(CSc1ccc2nnc(-c3cccc(F)c3)n2n1)N1CCCc2ccccc21 | 11.6µM* | -2.8% | -9.5% | -2.4% | -7.9% | -2.4% | 14.1µM* | u | 9.7% | 5.7% | -4.7% | ELG1 FLuc counter=-4.7%;FLuc enzyme=-1.1%
Cc1cc(OCC(=O)Nc2ccncc2)cc(C)c1Cl | 2.59µM* | -6.9% | x | 9.6% | 3.0% | -1.0% | u | 2.5µM* | 3.6% | 2.5µM* | -12.5%
